Data on 14 compounds can be found in PubChem BioAssay.

Structures are written as SMILES. The source made the active and inactive calls.

Assay [1] can be described thus: compound effects on lung adenocarcinoma cell viability – A549, calcein-AM fluorescence, 48 h, basal, profiling panel (AID 1162). As to conditions: higher = more signal.
Assay [2] can be described thus: compound effects on differentiated 3T3-L1 adipocyte viability – cell-based, 3T3-L1 adipocytes, calcein-AM fluorescence, 48 h, basal, profiling panel (AID 1163). As to conditions: 3T3-L1 adipocytes viability, higher = more signal.
Assay [3] in a line: compound effects on hepatocellular carcinoma cell viability – HepG2, calcein-AM fluorescence, 48 h, basal, profiling panel (AID 1164). As to conditions: higher = more signal.
Assay [4] in a line: compound effects on multiple myeloma cell viability – MM1S, calcein-AM fluorescence, 48 h, basal, profiling panel (AID 1165).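 Also: viability of MM1S multiple myeloma cells under basal unstimulated conditions.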 The note with it: higher = more signal.
A short description of assay [5]: calcein-AM signal in unstimulated myeloma cells – cell-based, calcein-AM fluorescence, 48 h, PK04 Diversity Set, profiling panel (AID 1166).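 Also: cells grown under basal conditions without added stimulus.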 The note with it: RPMI8226 myeloma viability, higher = more signal.
Assay [6] can be described thus: JC-1 mitochondrial signal, unstimulated HepG2 cells – cell-based, JC-1 fluorescence, 24 h, 100 nL compound, profiling panel (AID 1167). As to conditions: HepG2 mitochondrial potential, higher = more signal.
The nature of assay [7]: JC-1 mitochondrial signal, unstimulated adipocytes – cell-based, JC-1 fluorescence, 3T3-L1 adipocytes, 24 h, 100 nL compound, profiling panel (AID 1168). The note with it: JC-1 mitochondrial fluorescence, higher = more signal, called active from +8 up or from −8 down.
A short description of assay [8]: JC-1 mitochondrial signal, unstimulated myeloma cells – cell-based, JC-1 fluorescence, RPMI8226, 24 h, 100 nL compound, profiling panel (AID 1169). As to conditions: JC-1 mitochondrial potential fluorescence, higher = more signal.
Assay [9] can be described thus: JC-1 mitochondrial signal, unstimulated MM1S myeloma – cell-based, JC-1 fluorescence, 24 h, 100 nL compound, profiling panel (AID 1170). As to conditions: MM1S mitochondrial potential, higher = more signal.
Assay [10] in a line: resazurin metabolic signal in A549 cells – cell-based, resazurin fluorescence, 24 h, PK04 Diversity Set, profiling panel (AID 1171). The note with it: A549 viability, higher = more signal, called active from +8 up or from −8 down. (Alamar Blue is a resazurin reagent that responds to reducing activity.)
Also: test concentration not given here.

`[N-]=[N+]=Nc1ccccc1C[C@@]1(C(=O)NCCN2CCOCC2)N=C(c2ccc(OCCCO)cc2)O[C@@H]1c1ccccc1`: the z-score in assay [1] is 0.189; in [2] it was -0.455; in [3], 0.357; in assay [4], -0.511; in [5], -0.905; in [6] it was 2.55. In addition, the z-score in [7] is 0.248 (inactive); in assay [8], -0.293; in assay [9], -1.35; in assay [10], -0.524 (inactive).
In the case of `CC(=O)NCCCC[C@@H]1NC(=O)[C@@H]2C[C@H](C(=O)NCCCCCCNC(=O)CS)[C@H](c3cccc(OCCO)c3)N2C1=O`, the z-score in [1] was 0.0596; in assay [2] it was -0.834; in assay [3], 0.282; in [4], 0.211; in [5] it was 0.132; in assay [6] it was -0.387. The z-score in assay [7] is 0.0104 (inactive); in assay [8] it was -0.811; in [9] it was -0.333; in [10], -0.435 (inactive).
Regarding `CCCC#C[Si](O[C@H](CC)c1cn([C@H](CO)Cc2ccccc2)nn1)(C(C)C)C(C)C`, the z-score was 0.0096 in assay [1]; -0.263 in [2]; 0.0341 in assay [3]; -1.21 in assay [4]; 0.0028 in assay [5]; -0.371 in assay [6]. Besides, the z-score in assay [7] is 0.406 (inactive); in [8], 0.78; in assay [9], -0.752; in assay [10], 0.401 (inactive).
With `COCCOC(=O)N1C(=O)[C@@]2(c3cc(C#CC4=CCCCC4)ccc31)[C@H](c1ccc(O)cc1)N1[C@H](c3ccccc3)[C@H](c3ccccc3)OC(=O)[C@H]1[C@@H]2C(N)=O`, the z-score in [1] was 0.505; in [2], 0.633; in assay [3] it was -0.364; in [4], -2.77; in assay [5] it was -4.14; in assay [6], -2.55. Besides, the z-score in assay [7] was 0.29 (inactive); in assay [8], -0.902; in assay [9], -1.19; in [10], -0.954 (inactive).
Regarding `COc1ccc(CCN2C(=O)[C@@]3(Cc4ccccc42)c2ccccc2C(=O)N(Cc2ccccc2C(F)(F)F)[C@H]3c2ccc(CO)cc2)cc1`, the z-score in assay [1] was -0.306; in assay [2] it was 0.885; in [3], -0.863; in [4] it was 0.122; in [5] it was -1.57; in assay [6] it was -0.739. For the same compound, the z-score in [7] is -0.753 (inactive); in assay [8] it was 0.923; in assay [9], -1.59; in assay [10], 0.639 (inactive).
In the case of `COC(=O)[C@@]1(Cc2ccc(F)cc2)[C@H]2c3cc(C(=O)N(C)C)n(CC4CC4)c3C[C@H]2CN1C(=O)c1ccccc1`, the z-score in [1] is -0.654; in [2] it was 0.128; in [3] it was -0.0517; in assay [4], -2.21; in assay [5], -3.32; in assay [6], 1.41. Moreover, the z-score is -0.708 (inactive) in [7], -0.858 in assay [8], -1.21 in assay [9] and -1.38 (inactive) in assay [10].
With `C=CC[C@]1(C(=O)N2CCCCC2)N=C(c2ccc(OCCCO)cc2)O[C@H]1c1ccccc1`, the z-score in assay [1] is 0.396; in [2], 0.0234; in [3], -0.426; in assay [4], -2.35; in assay [5], -1.35; in [6], 0.53. For the same compound, the z-score in assay [7] was -0.0613 (inactive); in assay [8], -1.16; in assay [9], 0.447; in [10], 2.72 (inactive).
Turning to `COCC(=C=CC[C@H](O)c1ccccc1OCCO)C[C@H](O)c1cc(Cl)cc(Cl)c1O`, the z-score in assay [1] was -2.79; in assay [2] it was -4.68; in assay [3], -2.64; in assay [4], -2.93; in assay [5], -3.02; in assay [6], -0.775. The z-score in [7] was 1.66 (inactive); in assay [8] it was -0.57; in assay [9] it was -1.88; in [10] it was -3.06 (inactive).
On to `COc1cc(OC)c(C(O)C2C=CC3C(=O)NC(=O)C3N2Nc2ccc(Cl)cc2Cl)cc1Br` (stereo not given), for which the z-score in assay [1] is -1.52; in assay [2], 0.0779; in assay [3] it was -2.49; in assay [4] it was -3.42; in assay [5], -3.97; in [6], -2.87. Moreover, the z-score in assay [7] is -0.82 (inactive); in [8] it was -1.09; in [9] it was -1.27; in assay [10], -2.56 (inactive).
With `O=C(C1N=C(c2ccc(OCCCO)cc2)N(c2ccccc2)O1)N1CCOCC1` (stereo not given), the z-score in [1] is 0.895; in assay [2] it was 0.349; in assay [3], 0.0818; in [4] it was 0.932; in [5], 1.22; in [6], 0.0222. The z-score in assay [7] was 0.645 (inactive); in assay [8], -1.06; in assay [9], -1.05; in [10] it was 0.298 (inactive).
In the case of `O=C1c2ccccc2[C@](Cc2ccccc2I)(C(=O)NC2CC2)[C@H](c2ccc(CO)cc2)N1C1CCCCC1`, the z-score was 0.818 in assay [1]; 0.835 in assay [2]; 0.677 in assay [3]; -1.02 in assay [4]; -1.98 in assay [5]; 2.11 in assay [6]. In addition, the z-score in assay [7] was 0.252 (inactive); in assay [8], -0.482; in assay [9] it was -0.299; in assay [10] it was 0.91 (inactive).
For `C#CCN(Cc1ccccc1Br)C(/C=C/c1ccccc1)CO` (stereo not given), the z-score in assay [1] is -3.65; in [2] it was -0.011; in [3], -3.95; in assay [4] it was -3.26; in assay [5], -4.12; in assay [6], -2.83. The z-score in assay [7] was 0.165 (inactive); in assay [8], -1.2; in assay [9] it was -1.21; in assay [10], -0.411 (inactive).
For the compound `O=C(c1ccccc1)N1Cc2ccccc2[C@@H]2OC(c3ccc(OCCCO)cc3)=N[C@]2(Cc2ccccc2)C1=O`, the z-score in assay [1] is -1.09; in assay [2] it was 1.27; in [3], -0.795; in [4], -2.02; in [5], -3.92; in assay [6], -0.435. The z-score in assay [7] was 0.166 (inactive); in assay [8], -1.11; in assay [9] it was 0.106; in assay [10], -1.57 (inactive).
`COc1cc2c(cc1OC)CN(C(=O)[C@@H]1[C@H]3C(=O)O[C@H](c4ccccc4)[C@H](c4ccccc4)N3[C@H](c3ccc(O)cc3)[C@@]13C(=O)Nc1ccc(C#CC4(O)CCCCCC4)cc13)CC2`: the z-score was 0.192 in [1]; 0.284 in assay [2]; 1.37 in [3]; 0.132 in assay [4]; -0.0905 in assay [5]; -0.769 in assay [6]. The z-score in assay [7] is -0.771 (inactive); in assay [8], -0.767; in [9], -0.401; in assay [10], 1.05 (inactive).
